The results in this text go back to PubChem BioAssay AID2314 (National Center for Advancing Translational Sciences (NCATS), 2010).

Out of some 300,000 compounds screened, about 37,000 (12%) were called active. Shown is part of a subset that was picked to be rich in actives. Unmarked numbers belong to inactive results. Cut-off read from the data, not from the text of the source: active = max response mostly above about 13% (no sharp cut-off); inactive = mostly below about 14%.

A short description of the assay: Cycloheximide Counterscreen for Small Molecule Inhibitors of Shiga Toxin. Note: read at 38.3 µM for the half of the compounds with a filed dose; 0% is about no effect. As to conditions: cell reporter, cycloheximide protein synthesis inhibition counterscreen; stronger effect = higher value. On the technique in general: The purpose of a counterscreen is to sort out artefacts and off-target activity.
As for `CC1=C(C(N)=O)C(c2ccc(F)cc2)n2nc(CCCO)nc2N1` (centres undefined), the max response is 5.22%. Consider `CCCOc1ccc(C(=O)C(CCC(CNCC)C(=O)c2ccc(OCCC)cc2)CNCC)cc1` (centres undefined), for which the max response is -10%.

Take `Cc1cccc(NC(=O)CN2CCCN(S(=O)(=O)c3ccc(Br)s3)CC2)c1`: the max response is 19.9%. `COc1ccc(-n2cc(-c3ccccc3)c3c(=S)nc[nH]c32)cc1`: the max response was -2.8%. For the compound `OCCC#Cc1ccc(CN2CCN(Cc3ccsc3)C(CCO)C2)cc1` (centres undefined), the max response is 11.5%.

As to `CC1CC(C)CN(C(=O)CCNC(=O)Cn2cnc3ccccc3c2=O)C1` (centres undefined), the max response is -4.79%. In the case of `COC(=O)c1sc(NC(=O)c2csc3c2CCCC3)nc1C`, the max response is 52.4% (active). For the compound `Cc1nnc(CN(C)Cc2cn[nH]c2-c2ccc(-c3ccccc3)cc2)o1`, the max response is 14.6% (active). With `COC(=O)c1sccc1NC(=O)COc1ccc(Cl)cc1` the figure was 18% (active). `O=C(c1c(F)cccc1Cl)N1CCN(c2ccccn2)CC1`: the max response was -8.36%. For the compound `Cn1c(CN2CCOCC2)nc2cc(NC(=O)c3ccc(Cl)cc3)ccc21`, the max response is 32.5% (active).

Regarding `NS(=O)(=O)c1ccc(CNC(=O)c2cccc(Oc3ccccc3)c2)cc1`, the max response was 1.56%. For `CC(=O)c1ccc(NC(=O)c2ccc(-n3cncn3)c([N+](=O)[O-])c2)cc1` the value was 5.03%; for `O=[N+]([O-])c1cccc(/C=N/Nc2ncc(Br)cn2)c1`, 29.2% (active); for `Cc1cc(C)cc(N(CC(=O)N2CC=C(c3ccccc3)CC2)S(=O)(=O)c2c(C)noc2C)c1`, 8.05%. Regarding `Nc1nonc1-n1nnc(C(=O)N/N=C/C2CCCCC2)c1-c1ccccc1`, the max response is -3.53%.

On to `CC(=O)Nc1cccc(NC(=O)CSc2nccn2Cc2ccc(F)cc2)c1`, for which the max response is -0.128%. Take `CN(c1ccccc1)S(=O)(=O)c1cc(C(=O)OCC(=O)N2CCN(C(=O)c3ccco3)CC2)ccc1Cl`: the max response was -1.38%.

For the compound `CSc1cccc(NC(=O)C2CCCN2S(=O)(=O)c2ccc3c(c2)CCC(=O)N3)c1` (centres undefined), the max response was 25.7% (active). For `CN(C(=O)c1cccc(OC2CCN(S(=O)(=O)N(C)C)CC2)c1)C1CCOC1` (centres undefined) the value was 16.6%; for `CC(C)NC(=O)N1CCN(c2ccncc2S(=O)(=O)N2CCCCC2)CC1`, 0.305%. For the compound `O=C(c1ccco1)N1CCN(Cc2cccc(C(F)(F)F)c2)CC1`, the max response was -3.76%. On to `COc1cc(OC)nc(NC(=O)CCl)n1`, for which the max response is -2.63%.

Consider `CC(C)Oc1ccc(C(CC(=O)N2CCOCC2)C(C)C)cc1` (centres undefined), for which the max response is 0.501%. Turning to `Cc1cccc(N2C(=O)c3ccc(C(=O)Nc4cccc(C(=O)O)c4)cc3C2=O)c1`, the max response was 10.2%. `Cc1cccc(Oc2c([N+](=O)[O-])c(=O)n(C)c3ccccc23)c1`: the max response is 6.49%.

Turning to `COc1ccc(-c2cc(=O)oc3cc(OC(C)C(=O)NCC4CCC(C(=O)O)CC4)ccc23)cc1` (centres undefined), the max response was -2.31%. For the compound `Cc1ccc(Cl)cc1NC(=O)C1CCCN(c2cnccn2)C1` (centres undefined), the max response is -5.58%.

`COc1cc(CC(=O)NCc2cccs2)cc(OC)c1OC`: the max response was 0.388%. For the compound `OCCNc1nc(Nc2ccc(Cl)c(Cl)c2)nc2ccccc12`, the max response is 10.5% (active).

`CCOC(=O)C(C(=O)OCC)C(C#N)c1ccccc1` (centres undefined): the max response is -1.71%. Regarding `COC(=O)CCCC1=CC2=C(c3ccccc3)C(=O)C(C)(OC(=O)C3CCCC3)C(=O)C2=CN1c1ccc(OC)cc1` (centres undefined), the max response is -2.86%. As for `CCOC(=O)CSc1nnc(-c2ccc([N+](=O)[O-])cc2)o1`, the max response was -0.444%. For the compound `CC(=O)Nc1ccc(S(=O)(=O)Nc2cc(C)cn(Cc3ccc(C)cc3)c2=O)cc1`, the max response is 10.7%. For `COc1cc(C(=O)N2CCOCC2)cc(OC)c1OC` the value was -5.91%. With `CCN(CC)S(=O)(=O)c1ccc(NC(=O)c2cccnc2Cl)c(NC(=O)c2cccnc2Cl)c1` the figure was -1.75%; with `C/C(=N\NC(=O)c1cccnc1)c1ccc(-c2ccccc2)cc1`, 12.6% (active); with `CC(=O)Oc1ccc(NC(=O)CCC2CCCCC2)c(C(=O)O)c1`, -3.07%. For the compound `COc1cc(OC)c(C(=O)NC2CCCCCC2)cc1OC`, the max response was -2.09%. For `Cc1ccc(C)c(S(=O)(=O)N2CCN(C(=O)Nc3ccccc3)CC2)c1` the value was -1.4%; for `C=CCn1c(SCC(=O)NC)nnc1C12CC3CC(CC(C3)C1)C2`, -1.24%.

On to `COCCn1c(SCC(=O)Nc2ccccc2F)nc2c(c1=O)SCC2`, for which the max response is 8.88%. Regarding `CC(C)n1c(NCc2c[nH]c3ccccc23)nc2ccccc21`, the max response is 5.28%. On to `COc1cc(/C=C2/C(=O)NN(c3cccc(Cl)c3)C2=O)cc(Br)c1O`, for which the max response was 0.32%.

For the compound `CC(C)(C)OC(=O)CNC(=O)c1[nH]cnc1C(=O)N[C@@H](Cc1ccccc1)C(=O)OCc1ccccc1`, the max response is -1.14%. As for `CC(c1ccccc1)(c1ccccc1)c1ccncc1`, the max response is -5.73%.

With `Cc1ccccc1NC(=O)NCc1ccco1`, the max response was 9.11%. For `CCn1c(SCC(=O)N/N=C/C=C/c2ccccc2[N+](=O)[O-])nnc1-c1ccccc1` the value was 8.3%. Regarding `O=C(COc1ccc2oc3c(c2c1)CCCC3)Nc1ccccn1`, the max response was 28.6% (active). In the case of `COc1cccc(NC(=O)CN(C)C(C)C(=O)Nc2ccc(C#N)cc2)c1` (centres undefined), the max response is 11.8%. In the case of `COc1ccc(C(=O)Nc2ccccc2C(=O)N2CCN(c3ccccc3)CC2)cc1`, the max response was 11.6%.

`CCOc1ccc(OCC)c(NC(=O)CCS(=O)(=O)c2ccc(C)cc2)c1`: the max response is -3.4%. Take `O=C(Nc1ccc(Cl)c(Cl)c1)c1ccccc1NC(=O)C1CC=CCC1C(=O)O` (centres undefined): the max response was 38.2% (active). Regarding `CCCc1nc(SCC(=O)N2CCCC2)c2c(=O)n(C)c(=O)n(C)c2n1`, the max response was -1.08%. Take `CC(CN1CCOCC1)OC(=O)c1ccc(C(C)(C)C)cc1` (centres undefined): the max response was 16.4% (active).

For the compound `COc1ccc(C(=O)CSc2nnnn2C)c(OC)c1`, the max response is -3.16%. For the compound `Cc1ccc(SCC(=O)Nc2ccc3c(c2)OCCO3)cc1`, the max response is 73.6% (active). With `O=C(COC(=O)/C=C/c1cn(-c2ccccc2)nc1-c1cccnc1)Nc1ccc(Cl)cc1Cl` the figure was 3.3%; with `CC(C)CNC(=S)NC(=O)c1ccc(Cl)cc1`, 34.2% (active); with `Cc1cc(S(=O)(=O)Nc2ccc(C(=O)NCC(c3ccco3)N3CCCC3)cc2)ccc1F` (centres undefined), 0.909%. As for `O=C(CN1CCN(c2ccc(O)cc2)CC1)Nc1ccc(-c2ccccc2)cc1`, the max response is -0.918%. In the case of `COc1ccc(C(=O)OCC(=O)NCC2CCCCC2)cc1S(=O)(=O)N1CCCc2ccccc21`, the max response is -2.88%. In the case of `CC(C)OC(=O)c1ccc(COc2ccc3ccc(=O)oc3c2)o1`, the max response is 22.4%. On to `CNC[C@H](CC1CCCCC1)NC[C@H](NCCC1CCCC1)[C@H](C)O`, for which the max response is -3.05%.

On to `Cc1ccc(O)c(NC(=S)NC(=O)COc2ccc(Br)cc2)c1`, for which the max response is -1.57%.

For `COC(=O)c1cc(C(=O)NC(C)C2CC3CCC2C3)cc([N+](=O)[O-])c1` (centres undefined), the max response is -12.3%.

Turning to `CCOC(=O)CSc1nnc(CNc2nc(-c3ccccc3)cs2)n1C`, the max response is -0.673%. With `Cc1ccc(C)c(NC(=O)NNC(=O)c2ccc3ccccc3c2O)c1` the figure was 3.4%; with `CCN(CC)C(=O)CSC(Nc1cccc(F)c1)=C(C#N)C#N`, -0.453%; with `O=C(CCl)NNc1cccc(Cl)n1`, 26.1% (active). As to `CN(Cc1ccco1)S(=O)(=O)c1nnc(NC(=O)c2ccccc2)s1`, the max response was 26%. On to `CC(NCc1ccccc1OC1CCCC1)c1ccccc1` (centres undefined), for which the max response is -1.87%. As to `O=C(NCCc1ccccc1)c1ccc(OCCOc2ccccc2)cc1`, the max response is 0.57%. Regarding `CCCCC(CC)CNCc1cccn1CCN1CCOCC1` (centres undefined), the max response is -0.53%. For the compound `CC(C)(C)c1cc[n+](-c2[nH]c(=O)sc2/C=N/N=C(\[O-])c2ccccc2)cc1`, the max response is 25.7% (active). Take `COc1ccc(Nc2cc(Sc3ccc(OC)cc3)ncn2)cc1`: the max response was 12.3%. On to `CC(C)[C@@H](C(=O)O)N(Cc1cccc(CN([C@H](C(=O)O)C(C)C)S(C)(=O)=O)c1)S(C)(=O)=O`, for which the max response was -2.74%. For `Cc1cccc(OCC(=O)NC2CC(C)(C)NC(C)(C)C2)c1` the value was -1.93%; for `Cc1cc(OC(=O)c2ccc(OC(C)C)cc2)c([N+](=O)[O-])c(=O)[nH]1`, 10.8%.

In the case of `COc1cc(CNC2CCCC2)c(Br)cc1OCc1ccccc1`, the max response is 7.1%. With `Cc1cc(C)n(S(=O)(=O)c2cccc([N+](=O)[O-])c2)n1` the figure was 0.92%; with `CCOc1ccc(N(C)S(=O)(=O)c2cnc[nH]2)cc1`, -3.61%. Turning to `S=C(NCCCc1cnc[nH]1)NCCCN(Cc1ccc(Cl)c(Cl)c1)c1ccc(Br)cn1`, the max response is -1.98%. For the compound `Cc1cccc(NC(=O)Cn2cc(C(=O)c3ccco3)c3ccccc32)c1`, the max response was -2.38%. Consider `Cn1c(=O)c2c(ncn2CC(COCc2ccccc2Cl)OCc2ccccc2Cl)n(C)c1=O` (centres undefined), for which the max response is -1.13%. As to `Cc1c(C(=O)N2CCCc3ccccc32)sc2nc(-c3ccccc3)cn12`, the max response was 7.76% (active). With `Cc1cc(/C=C2\SC(=O)N(C)C2=O)c(C)n1-c1cccc(C(=O)O)c1` the figure was 10.2%.

As for `O=C(NCCc1ccc(F)cc1)c1n[nH]c2ccccc12`, the max response is 43.7% (active).

`Nc1nc(-c2sc3nc4c(cc3c2N)CCCC4)nc(N2CCOCC2)n1`: the max response is 17.7% (active).

With `CCn1nc(C)c(CN2CCN(Cc3ccc(OC)c(C)c3C)C(CCO)C2)c1C` (centres undefined), the max response was -1.08%. For `O=C(CSc1ncn[nH]1)Nc1nsc(-c2ccccc2)n1` the value was 15.2%. On to `CCC(=O)NCCc1nc2ccccc2n1CC`, for which the max response was -2.66%. With `CCCc1cc(=O)oc2c(C)c(OCC(=O)Nc3ccccn3)ccc12` the figure was 32.5% (active); with `N#Cc1ccc(OCc2nnc(-c3ccc([N+](=O)[O-])cc3)o2)cc1`, -2.49%.
